Ins promoter up: MIN6 insulin promoter up-regulation; MIN6 insulin promoter-GFP reporter, high-content imaging; stronger effect = higher value; z-score at 5 µM; 0.3% of 190,000 active; AID 1625;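 active = z-score above 3 at 5 µM with at least 500 cells counted in the well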
Lmaj promast: reduces viability of Leishmania major promastigotes; resazurin fluorescence viability; inhibition, % at 10 µM; 9% of 200,000 active; AID 1063; in the data active = inhibition above about 50%;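 note: promastigotes grown with compound for 44 hours at 28 °C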
HCT116 PTEN-null: PTEN-deleted cell growth suppression. HCT116 PTEN-null viability, CellTiter-Glo, 60 h; stronger effect = lower value. viability, % at 10 µM. 1.2% of 140,000 active;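 active = viability at or below a set limit, 4 SD under the median of all tested compounds, cut at about 3.7% in these data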;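 note: PTEN knockout HCT116 line with beta catenin targeted HCT116 as companion control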
Autophagy HCS: alters autophagy in cells. AID 463193. MEF GFP-LC3 puncta imaging; test concentration mostly 10 µM. calls only at 10 µM (by protocol). 0.98% of 190,000 active;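 active = percentage of spot-positive cells more than 3 SD above its plate mean, without a fluorescence outlier flag or 80% toxicity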
Insulin prom inh: TRM-6 insulin promoter activity inhibition; inhibition, % at 2 µM; 0.9% of 130,000 active; TRM-6 cells (human fetal islet line), insulin promoter-eGFP reporter, imaging; reporter expression induced with tamoxifen; AID 1273;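 active = inhibition above the mean plus 3 SD, with well images judged a real hit on visual review, cut at about 60% in these data, passing the limit was not always enough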
HCT116 bCat-KO: beta-catenin-lacking colon tumor cell growth suppression. HCT116 beta-catenin knockout viability, CellTiter-Glo, 60 h; stronger effect = lower value. viability, % at 10 µM. 1.5% of 140,000 active. AID 818;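 active = viability at or under a set limit, the compound median less 4 SD, cut at about 6% in these data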
Of the large screens only hits and unclear results are named; the others gave an inactive call. A selection: hits, their analogues and other compounds. The true share with any hit is near 9.6%.

CS(=O)(=O)N(CC(=O)Nc1cccc([N+](=O)[O-])c1)c1ccccc1	none (no result: Ins promoter up, HCT116 PTEN-null, HCT116 bCat-KO)
O=C(CC1NCCNC1=O)Nc1ccc2c(c1)OCCO2 (stereo unspecified)	none (no result: Ins promoter up, Insulin prom inh)
Oc1c(CN2CCN(c3ccccn3)CC2)cc(Cl)c2cccnc12	Lmaj promast 100, HCT116 PTEN-null 2.6, HCT116 bCat-KO 2.0
Cc1cccc2cc(CN(CCCN(C)C)C(=S)NCCc3ccccc3)c(=O)[nH]c12	Lmaj promast 64.7 (no result: HCT116 PTEN-null, Insulin prom inh, HCT116 bCat-KO)
O=C(Nc1cccc(Cl)c1)Nc1cc(S(=O)(=O)N2CCCCC2)ccc1Cl	HCT116 PTEN-null 2.4, HCT116 bCat-KO 3.9 (no result: Insulin prom inh)
C=CCNC(=S)NCc1cccnc1	Lmaj promast 80
Cn1c2ccccc2c2nnc(NN)nc21	none (no result: Lmaj promast, HCT116 PTEN-null, Autophagy HCS, Insulin prom inh, HCT116 bCat-KO)
Cc1ccc(NC(=O)C2COc3ccccc3O2)nc1 (stereo unspecified)	none
O=C(Nc1nccs1)c1cc(-c2ccccc2)nc2ccccc12	Lmaj promast 89.8
CC(C)NC(=O)C1CCN(C2CCN(CC3CC=CCC3)CC2)CC1 (stereo unspecified)	none (no result: Ins promoter up, HCT116 PTEN-null, Insulin prom inh, HCT116 bCat-KO)
COc1cccc(/C=N/n2c(N)c(S(=O)(=O)c3cccs3)c3nc4ccccc4nc32)c1OC	HCT116 PTEN-null 2.8, HCT116 bCat-KO 2.1
Cc1ccc(-n2ncc(C#N)c2/N=C/N2CCCCCC2)cc1	none (no result: Insulin prom inh)
NC(=O)c1nsc(C(=O)N(c2ccccc2)C(C(=O)NCC2CCCO2)c2cccs2)c1N (stereo unspecified)	Lmaj promast 72.9 (no result: HCT116 PTEN-null, Insulin prom inh, HCT116 bCat-KO)
Cc1ccc(-c2c[n+](CC(=O)c3cccs3)c3n2CCC3)cc1	none (no result: Lmaj promast, HCT116 PTEN-null, Autophagy HCS, Insulin prom inh, HCT116 bCat-KO)
O=C(c1ccccc1)c1cccc(NC(=O)c2ccc(Br)o2)c1	Lmaj promast 97
O=C1CC(c2ccccc2)CC(O)=C1C=NCCCO (stereo unspecified)	none
O=C(O)C(Cc1ccccc1)N1Cc2ccccc2C1=O (stereo unspecified)	none
CCCOc1ccc(/C=N/NC(=O)CSCc2ccc([N+](=O)[O-])cc2)cc1OCC	none
O=C(NCc1ccco1)c1cc([N+](=O)[O-])cc([N+](=O)[O-])c1	Lmaj promast 58, Insulin prom inh 67
O=C(CSc1ncnc2c1oc1ccccc12)Nc1nc2ccccc2s1	none (no result: Insulin prom inh)
O=C(CN1CCN(Cc2ccccc2)CC1)Nc1ccc(Cl)cn1	Lmaj promast 53
CCCNS(=O)(=O)c1cc(Br)cc2c1N(C(=O)CC)CC2	none
Cc1cc(C)nc(N(C#N)S(=O)(=O)c2ccccc2)n1	Insulin prom inh 82
CC1=C(C#N)C(c2cccnc2)C2=C(CC(c3ccc(Cl)cc3)CC2=O)N1 (stereo unspecified)	Lmaj promast 100 (no result: Ins promoter up)
CCOC(=O)c1cnc2c(Cl)cc(Cl)cc2c1NCCOCCO	Lmaj promast 96 (no result: Insulin prom inh)
CN1c2ccccc2C(O)=C(C(=S)Nc2ccccc2)S1(=O)=O	none (no result: Insulin prom inh)
O=C(NCc1cccnc1)C(=O)NCC(c1ccco1)N1CCN(c2ccc(F)cc2)CC1 (stereo unspecified)	none
O=C(c1ccco1)N1CCN(C(=O)c2cnn3cccnc23)CC1	none
COc1cc(CNCCc2ccc(F)cc2)ccc1OCc1ccc(Cl)nc1	Lmaj promast 100.5 (no result: Ins promoter up)
C/C(=C\C(=O)c1ccc(Cl)cc1)Nc1ccc(N2CCOCC2)cc1	Autophagy HCS active
CCOc1ccc(N=C2NC(=O)S/C2=C\c2ccc(Cl)cc2)cc1	none
CCc1ccc(N=c2c([N+](=O)[O-])nn(-c3ccc4c(c3)OCCO4)n2O)cc1	none (no result: HCT116 PTEN-null, HCT116 bCat-KO)
CCOC(=O)c1cc2c(ccn2C)n1CC(=O)N(Cc1ccccc1)c1ccc(F)cc1	Lmaj promast 97.8
COc1ccc(OC(C)C(=O)NCc2cccnc2)cc1 (stereo unspecified)	none
Cc1ccc(C)c(NC(=S)c2ccc3ccccc3n2)c1	none
CCCCCCC(=O)N=Nc1c(O)[nH]c2ccc([N+](=O)[O-])cc12	Lmaj promast 78
Cc1c2c(nc3c(C)cccc13)OC(C)C2 (stereo unspecified)	Autophagy HCS active
CC(=C1C2C=CC1C1C(=O)NC(=O)C21)c1ccccc1 (stereo unspecified)	none
CC(C(=O)NC1CCCc2ccccc21)N1CCN(Cc2ccc3c(c2)OCO3)CC1 (stereo unspecified)	Ins promoter up inconclusive, Lmaj promast 86
COc1cccc2[nH]c3c(N4CCC(C)CC4)ncnc3c12	Lmaj promast 94.0 (no result: Insulin prom inh)
CCOc1ccc2nc(SCC)[nH]c2c1	Insulin prom inh 86.5
COc1ccc(S(=O)(=O)NC(C)(C)C)cc1-c1nnc2c3ccccc3c(C)nn12	none
Oc1[nH]c2c(Cl)cc(Cl)cc2c1N=NC(=S)NCC1CCCO1 (stereo unspecified)	Lmaj promast 98, HCT116 PTEN-null 0.5, HCT116 bCat-KO 1.4 (no result: Insulin prom inh)
Cc1nn(-c2cccc(Cl)c2)c(Cl)c1/C=N/NC(=O)c1cccnc1	Lmaj promast 71
O=[N+]([O-])c1ccc2nc(-c3ccccc3)cc(-c3ccccc3)c2c1	none (no result: Ins promoter up)
COc1cc(C(=O)O/N=C(\N)c2ccccn2)cc(OC)c1OC	none (no result: Lmaj promast, HCT116 PTEN-null, Autophagy HCS, Insulin prom inh, HCT116 bCat-KO)
Cc1ccc(S(=O)(=O)N=S(CCO)CCO)cc1	none
O=C(NNC(=O)c1cc(-c2cccnc2)nc2ccccc12)Nc1ccc(Cl)cc1	none (no result: HCT116 PTEN-null, Insulin prom inh, HCT116 bCat-KO)
CCC(c1nc2ccccc2c(=O)n1CCN1CCOCC1)N1C(=O)c2ccccc2C1=O (stereo unspecified)	Insulin prom inh 66
CCOC(=O)c1cnc2c(C(=O)OC)cccc2c1NCc1ccco1	Lmaj promast 50.6
CCC1(C)Cc2c(sc3nc(SC)n(Cc4ccccc4)c(=O)c23)CO1 (stereo unspecified)	none
NS(=O)(=O)c1ccc(CCNC(=O)Nc2ccc(Cl)c(Cl)c2)cc1	Lmaj promast 76 (no result: Insulin prom inh)
CCN(CC)CCNCC(O)(c1ccc(Cl)cc1)c1ccc(Cl)cc1	Lmaj promast 72 (no result: HCT116 PTEN-null, HCT116 bCat-KO)
N#C/C(=C\c1cccn1-c1ccccc1)C(=O)NC1CCCCC1	none
COc1ccc(Br)cc1CN1CCCC(C(=O)N2CCCCC2)C1 (stereo unspecified)	none (no result: Ins promoter up)
CC(C)(C)c1ccc(NC(=O)COc2ccc(-n3ccnc3)cc2)cc1	Ins promoter up inconclusive, Lmaj promast 67
COc1ccc(NS(=O)(=O)c2cc(C(=O)N3CCN(C(C)=O)CC3)ccc2Cl)cc1	none (no result: HCT116 PTEN-null, HCT116 bCat-KO)
CC(=O)CSc1ncnc2scc(-c3ccc(F)cc3)c12	none (no result: HCT116 PTEN-null, Insulin prom inh, HCT116 bCat-KO)
NC(=S)N/N=C/c1coc2c(ccc3ccccc32)c1=O	none (no result: Insulin prom inh)
CC(=O)N=c1sc2c3ccccc3ccc2n1C	Lmaj promast 63 (no result: Insulin prom inh)
Cc1nn(C(=O)CNS(=O)(=O)c2ccccc2)c(C)c1Sc1ccc(Cl)cc1	Lmaj promast 51
CN1CC=C2C(C#N)=C(N)C(C#N)(C#N)[C@H](c3cccc(Cl)c3)C2C1 (stereo partly specified)	Autophagy HCS inconclusive (no result: Ins promoter up)
COc1cc(CNCc2cccs2)ccc1OCc1cccs1	Lmaj promast 100 (no result: Insulin prom inh)
CC(C)=CC(=O)N1CCC(N2CCC(C(=O)N3CCOCC3)CC2)CC1	none (no result: HCT116 PTEN-null, Insulin prom inh, HCT116 bCat-KO)
Cc1ccc(C2=C(CC(=O)O)C(=O)CC2)cc1	none
O=C(COC(=O)c1cc([N+](=O)[O-])ccc1NCc1ccccc1)NC1CCCc2ccccc21 (stereo unspecified)	none
